Results on 40 molecules are retold here after PubChem BioAssay (EPA / NIEHS).

SMILES strings stand for the structures. Activity calls are given as the source filed them. The calls were made as follows: active = hit-call score of the fitted dose curve at least 0.9, where 1 is the maximum; inactive = score below 0.9.

A short description of this experiment: APR_HepG2_MitoMass_72hr: Apredica 72-hour HepG2 Assay for Mitochondrial Mass (AID 2282924).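 Also: MitoTracker Red CMXRos stain intensity per cell imaged as mitochondrial mass.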 Particulars: high-content imaging, actives raise or lower the signal. On the procedure: APR_HepG2_72hr is a cell-based, multiplexed-readout assay that uses HepG2, a human liver cell line, with measurements taken at 72 hours after chemical dosing in a 384-well plate.APR_HepG2_MitoMass_72hr is one of 10 assay component(s) measured or calculated from the APR_HepG2_72hr assay. It is designed to make measurements of cell phenotype, a form of morphology reporter, as detected with fluorescence intensity signals by HCS Fluorescent Imaging technology.Data from the assay component APR_HepG2_MitoMass_72hr was analyzed into 1 assay endpoint. This assay endpoint, APR_HepG2_MitoMass_72hr, was analyzed with bidirectional fitting relative to DMSO as the negative control and baseline of activity. Using a type of morphology reporter, gain or loss-of-signal activity can be used to understand changes in the signaling. Furthermore, this assay endpoint can be referred to as a primary readout, because this assay has produced multiple assay endpoints where this one serves a signaling function. To generalize the intended target to other relatable targets, this assay endpoint is annotated to the cell morphology intended target family, where the subfamily is organelle conformation.
Cells were treated with dimethyl sulfoxide (DMSO) as a solvent control at a final concentration of 0.5% v/v or with compounds in DMSO with a resulting final DMSO concentration of 0.5% v/v. Compound treatment was done at concentrations of 0.39, 0.78, 1.56, 3.12, 6.24, 12.5, 25, 50, 100, and 200 uM in duplicate on each plate. Cells were treated with compounds for 1, 24, or 72 hr. Carbonyl […] m-chloro-phenylhydrazone (CCCP) and taxol were used as positive controls for mitochondrial function and cytoskeletal stability, respectively; DMSO served as the negative control for this experiment. Cells were fixed by the direct addition of 50 uL formaldehyde in Hank's Balanced Salt Solution (HBSS) to a final concentration of 3.7%. After incubation in the fixation medium for 30 min at room temperature (293-298 K), cells were rinsed twice with HBSS and treated with cell permeabilization buffer (16 uL of 0.5% Triton X-100) for 10 min at room temperature (293-298 K) before labeling. For mitochondrial membrane potential and mitochondrial measurements, pre-fixed cells were incubated with 50 uL of MitoTracker Red CMXRos (Invitrogen) at a concentration of 250 nM for 30 min before fixation. In the remaining cases, post-fixed cells were labeled by incubation with a multiplexed mixture of primary antibodies in HBSS for 60 min at room temperature (293-298 K) to detect immunoreactivity of c-Jun (1:500), phospho-histone H3 (1:100), phospho-histone H2A.x (1:200), p53 (1:400), alpha-tubulin (1:200) and Hoechst 33342 (2 ug/mL). Cells were labeled for multiplexed imaging on two separate plates: a) Hoechst 33342, MitoTracker Red, phospho-histone H3, and alpha-tubulin, and b) Hoechst 33342, phospho-histone H2A.x, and c-Jun. A final rinse with HBSS (50 uL) was performed before analysis. The primary and secondary antibodies for the proteins were phospho-histone H3 (rabbit anti-phospho-histone H3 and FITC-donkey anti-rabbit IgG), phospho-histone H2A.x (mouse anti-phospho-histone H2A.x and FITC-donkey anti-mouse IgG), c-Jun (rabbit anti-phospho-c-Jun and Cy3-donkey anti-rabbit IgG), p53 (sheep anti-p53 and Cy5-donkey anti-sheep IgG), alpha-tubulin (mouse anti-alpha-tubulin and Cy5-donkey anti-mouse IgG). These antibodies are available as the CellCiphr HepG2 assay kit (Millipore).Digital images of each well were captured using a Cellomics ArrayScan VTI (Thermo Scientific Cellomics) (0.8 NA objective, 0.63x optical coupler, and XF-93 filter set) at 20x magnification. The images were acquired using the autofocus feature of the ArrayScan instrument, which entails the following steps. First, the camera focuses on channel 1 (Hoechst 33342), where nuclei are identified. Second, a Z offset of 1 um is used for capturing mitochondria (MitoTracker Red). […]
Consider `Nc1nc(N)c2nc(CNc3ccc(C(=O)N[C@@H](CCC(=O)O)C(=O)O)cc3)cnc2n1`, for which the molecule was called inactive.
Same read-out and setting: in the case of `CCOC(=O)C(C)(C)Oc1ccc(Cl)cc1` it was “inactive”; in that of `C[C@]12C=CC(=O)C=C1CC[C@@H]1[C@@H]2C(=O)C[C@@]2(C)[C@H]1CC[C@]2(O)C(=O)CO`, “inactive”.
On the same count and under the same terms, under `Cc1ccc(C(C)C)c(O)c1` stands “inactive”; under `C[Si]1(C)O[Si](C)(C)O[Si](C)(C)O[Si](C)(C)O1`, “inactive”; under `CC1(C)NC(=O)NC1=O`, “inactive”.
Same read-out and setting: in the case of `NCC1(Cc2noc(=O)[nH]2)CCCCC1` it was “inactive”; in that of `Cc1cccc(C)c1O`, “inactive”; in that of `CCCCCCCCCCCCCO`, “inactive”.
With `Nc1ccc2c(c1)C(=O)c1ccccc1C2=O`, the outcome was inactive.
Still for that read-out and setting: under `Cc1ccccc1Cl` stands “inactive”; under `Cc1ccc(N(C)C)cc1`, “inactive”; under `NS(=O)(=O)c1cc2c(cc1Cl)NCNS2(=O)=O`, “inactive”.
On the same count and under the same terms, in the case of `Cc1nc(C)nc(N2C[C@@H](C)N(c3ccnc([C@@H](C)O)n3)[C@@H](C)C2)n1` it was “inactive”.
With `CC(=O)OCCOCCOCCOC(C)=O`, the call was inactive.
Still for that read-out and setting: under `CCCCN(CCCC)CCCC` stands “inactive”; under `FC(F)(F)C(F)(F)C(F)(F)C(F)(F)C(F)(F)C(F)(F)CCI`, “inactive”.
`Cc1nc(-c2ccc3c(c2)CCN(CCC2CCC(NC(=O)/C=C/c4ccc(F)cc4)CC2)CC3)no1` (stereo not given): the result was inactive.
For the molecule `O=c1c(O)c(-c2ccc(O)c(O)c2)oc2cc(O)cc(O)c12`, the half-maximal activity concentration (AC50) was 7.83 µM (active).
Regarding `CC1(C)CC(N=C=O)CC(C)(CN=C=O)C1` (stereo not given), the molecule was classed as inactive.
Take `Cc1cccc(Nc2cc(Cl)nc(SCC(=O)O)n2)c1C`: the call was inactive.
With `COc1cccc2c1C(=O)c1c(O)c3c(c(O)c1C2=O)C[C@@](O)(C(=O)CO)C[C@@H]3O[C@H]1C[C@H](N)[C@H](O)[C@H](C)O1`, the AC50 was 36.6 µM (active).
In the case of `CNC(=O)[C@H]1O[C@@H](n2cnc3c(NCc4cc(Cl)ccc4OCc4cc(C)no4)ncnc32)[C@H](O)[C@@H]1N`, the outcome was inactive.
Turning to `CNCc1cc(F)ccc1Oc1ccc(Cl)c(Cl)c1`, the AC50 was 178 µM (active).
Still for that read-out and setting: in the case of `COc1ccc(S(=O)(=O)N2C(=O)[C@@](c3ccccc3OC)(N3C[C@H](O)C[C@H]3C(=O)N(C)C)c3cc(Cl)ccc32)c(OC)c1` it was 65.7 µM (active).
Same read-out and setting: under `CN1CCN(Cc2cc(-c3ccc4[nH]c(=O)oc4c3)co2)[C@@H](c2ccc(F)cc2)C1` stands 64.6 µM (active).
As to `NC(=O)Cn1c(=O)cc(CCN2CCN(c3nccc4sccc34)CC2)c2ccc(F)cc21`, the result was inactive.
The same measure, in the same setting: in the case of `Cc1ccc2ncccc2c1` it was “inactive”; in that of `COc1ccc2c(c1)c(CC(=O)O)c(C)n2C(=O)c1ccc(Cl)cc1`, “inactive”; in that of `CCCCCCC(=O)OCC`, “inactive”.
The same measure, in the same setting: under `O=C(OCCCCCOC(=O)c1ccccc1)c1ccccc1` stands “inactive”.
With `COc1cc(-c2nc(NC(=O)c3cc4cc(C)cc(C)c4n3CC(=O)O)sc2CCC2CCCCC2)c(OC)cc1Cl`, the AC50 is 78.6 µM (active).
Regarding `C=CCc1ccc(O)c(OC)c1`, the molecule was classed as inactive.
For `CCc1c(C(=O)NN2CCCCC2)nn(-c2ccc(Cl)cc2Cl)c1-c1ccc(Br)cc1`, the half-maximal activity concentration (AC50) was 162 µM (active).
Take `CCCCCCCCCCC`: the call was inactive.
As for `CCOC(=O)CCC(=O)OCC`, the outcome was inactive.
Still for that read-out and setting: under `O=C(O)CCCCC(=O)O` stands “inactive”; under `COCCOC[C@H](CC1(C(=O)NC2CCC(C(=O)O)CC2)CCCC1)C(=O)Oc1ccc2c(c1)CCC2` (stereo not given in full), “inactive”.
Turning to `Cc1c(C(=O)O)c(O)cc2c1C(=O)c1c(O)c([C@@H]3O[C@H](CO)[C@@H](O)[C@H](O)[C@H]3O)c(O)c(O)c1C2=O`, the result was inactive.
Still for that read-out and setting: under `COC(=O)c1ccc(O)cc1` stands “inactive”.

As a reminder, the AC50 is the concentration at which the activity in the assay is half-maximal.
